# PubChem BioAssay
# The source made the active and inactive calls.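 How the source made its calls, unless noted: active means normalized viability below 100% at a tested concentration; inactive means the rest.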
# How the values were obtained:
# [1] = MELAS cybrid and Rieske KO viability enhancers – cell-based, MELAS cybrids, Rieske KO mouse fibroblasts, CellTiter-Glo, primary screen (AID 1508586;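 active means mean z-score across replicates of 1.96 or higher in either the MELAS or the Rieske mutant cell line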;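 further: z relative to plate mean and SD of compound and empty wells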); conditions: low glucose
# [2] = galactose survival enhancers in mitochondrial complex I cybrids – cell-based, galactose medium, ATP luminescence, primary screen (AID 1645843;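 active means z-score of at least 1.8 in each of two replicates, scored against plate mean and spread of sample wells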;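 further: positive z means more ATP and so rescue of galactose-driven cybrid death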); conditions: complex I mutant cybrid cells, 72 h, stronger effect = higher value
# [3] = liver-stage malaria parasite load reduction – cell-based, known kinase inhibitor set, luminescence, hepatoma host viability (AID 624392; call rule not given here;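 further: infected cells incubated roughly two days before readout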); conditions: Plasmodium liver stage in hepatoma cells, luciferase luminescence, concentration not given here; liver cell % of control: measured here: host liver cell viability; parasite % of control: stronger effect = lower value
# [4] = altered dexamethasone sensitivity, NF-kB reporter, cell-based, luciferase, IL-1B stimulus (AID 624486; call rule not given here;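 on percent of negative control (+Dex): 100% = mean signal of vehicle control wells on the plate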); conditions: IL-1B + dexamethasone, luminescence; percent of negative control (+Dex): actives lie on both sides, concentration not given here; z-score: measured here: IL-1B alone, no Dex
# [5] = C. elegans survival during P. aeruginosa infection – whole organism (AID 651566; call rule not given here;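 further: tested at 14 µM; sign flipped so higher z means a lower ratio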); conditions: C. elegans killed by P. aeruginosa, survival ratio
# [6] = pro-inflammatory signaling induction in mouse macrophages – cell-based, murine, luminescence (AID 652131; call rule not given here); conditions: murine macrophage pro-inflammatory reporter, stronger effect = higher value
# [7] = drug combination growth inhibition, ovarian cancer – cell-based, oncology-focused library, rucaparib conditional, profiling panel (AID 1508598); conditions: patient-derived ovarian cancer cells, CellTiter-Glo viability, 144 h, stronger effect = lower value
# [8] = MELAS cybrid survival, CellTiter-Glo 48 h, stronger effect = higher value
# [9] = Rieske KO mouse fibroblast survival, CellTiter-Glo 72 h
smiles,measurement,setting,value
CCN1C(=O)N(C)C(=O)C12CCN(Cc1cc3oc(C)c(-c4ccccc4)c3cc1OC)CC2,z-score,[1]; [8],-0.0202 (inactive)
same,z-score,[1]; [9],-0.474
same,z-score,[2],1.74 (inactive)
COC1CN(Cc2cn(C)c3ccccc23)CC(=O)N(Cc2ccccc2)C1 (stereo not given),z-score,[1]; [8],-0.128 (inactive)
same,z-score,[1]; [9],-0.0158
same,z-score,[2],0.47 (inactive)
CN1CCN(S(=O)(=O)c2cc(C(=O)NCCc3ccccn3)cc(-c3ccccc3)c2)CC1,z-score,[1]; [8],-0.308 (inactive)
same,z-score,[1]; [9],-0.279
same,z-score,[2],-0.695 (inactive)
C[C@H]1NC(=O)[C@@H]2C[C@H](NC(=O)c3cnn(-c4ccccc4)c3C(F)(F)F)CN2C1=O,z-score,[1]; [8],0.896 (inactive)
same,z-score,[1]; [9],-0.434
same,z-score,[2],-1.26 (inactive)
COC(=O)c1c(NC(=O)C2CC2)c2cc(NC3CCOCC3)cnc2n1Cc1ccccc1,z-score,[1]; [8],-0.892 (inactive)
same,z-score,[1]; [9],0.482
same,z-score,[2],-0.845 (inactive)
Cc1ccc(C(=O)N[C@H]2C[C@H]3C(=O)N[C@@H](Cc4ccc(O)cc4)C(=O)N3C2)cc1F,z-score,[1]; [8],-0.462 (inactive)
same,z-score,[1]; [9],-0.468
same,z-score,[2],0.075 (inactive)
Cc1ccc(-c2cc(C(=O)N(C)CCc3cnn(C)c3)cc(S(=O)(=O)N3CCOCC3)c2)s1,z-score,[1]; [8],-0.0954 (inactive)
same,z-score,[1]; [9],-0.0313
same,z-score,[2],0.925 (inactive)
CCc1nc(CNc2cc(C(=O)NCc3ccccn3)cc(S(=O)(=O)N3CCCC3)c2)c(C)[nH]1,z-score,[1]; [8],-0.302 (inactive)
same,z-score,[1]; [9],-0.597
same,z-score,[2],0.97 (inactive)
O=C([C@@H]1C[C@H](CN2CCOCC2)CN(Cc2ccccc2)C1)N1CCCC1,z-score,[1]; [8],0.0951 (inactive)
same,z-score,[1]; [9],-0.211
same,z-score,[2],-0.6 (inactive)
CC1=C(CCN2CCC3(CC2)C(=O)N(C(C)C)C(=O)N3C)C(C)(C)CCC1,z-score,[1]; [8],-0.0598 (inactive)
same,z-score,[1]; [9],-0.31
same,z-score,[2],1.89 (inactive)
COc1cccc(-n2ncc3c(N/N=C/c4ccc(S(C)(=O)=O)cc4)ncnc32)c1,liver cell % of control,[3],107%
same,parasite % of control,[3],26.1% (inactive)
same,percent of negative control (+Dex),[4],136% (active)
same,z-score,[4],0.965
same,z-score,[5],-1.31 (inactive)
same,z-score,[6],-0.723 (inactive)
same,z-score,[1]; [8],1.75 (inactive)
same,z-score,[1]; [9],-0.0857
O=C(Nc1ccc(Oc2ccc3nc(NC(=O)c4ccco4)[nH]c3c2)cc1)Nc1cc(C(F)(F)F)ccc1F,liver cell % of control,[3],140%
same,parasite % of control,[3],37.4% (inactive)
same,percent of negative control (+Dex),[4],81.5% (inactive)
same,z-score,[4],-2.38
same,z-score,[5],-0.605 (inactive)
same,z-score,[6],-0.544 (inactive)
same,z-score,[1]; [8],-1.24
same,z-score,[1]; [9],6.9
CC1=C(C(=O)N2CCc3c(c(C(=O)NCc4nccs4)nn3Cc3ccccc3)C2)OCCO1,z-score,[1]; [8],-0.132 (inactive)
same,z-score,[1]; [9],0.241
same,z-score,[2],0.605 (inactive)
COC(=O)Nc1nc2ccc(Sc3ccc(NC(=O)Nc4cc(C(F)(F)F)ccc4F)cc3)cc2[nH]1,liver cell % of control,[3],136%
same,parasite % of control,[3],195% (inactive)
same,percent of negative control (+Dex),[4],96.5% (inactive)
same,z-score,[4],-0.175
same,z-score,[5],-0.56 (inactive)
same,z-score,[6],1.3 (inactive)
same,z-score,[1]; [8],-0.309 (inactive)
same,z-score,[1]; [9],-0.32
COc1cc2ncn(-c3cc(OCc4ccccc4Cl)c(C(N)=O)s3)c2cc1OC,liver cell % of control,[3],147%
same,parasite % of control,[3],37.4% (inactive)
same,percent of negative control (+Dex),[4],112% (inactive)
same,z-score,[4],0.395
same,z-score,[5],-0.73 (inactive)
same,z-score,[6],-0.517 (inactive)
same,z-score,[1]; [8],0.0989 (inactive)
same,z-score,[1]; [9],-0.32
COc1cccc(-c2cc(F)ccc2[C@H]2Cc3nc(N)nc(C)c3C(=O)N2)n1,viability,"[7]; at 0.000305 µM, OCI-C5x cells, with rucaparib 10 µM, 100% = cells with rucaparib alone",108% (inactive)
same,viability,"[7]; at 0.000305 µM, OCI-C5x cells, without rucaparib",122% (inactive)
same,viability,"[7]; at 0.000305 µM, OCI-P5x cells, with rucaparib 20 µM, 100% = cells with rucaparib alone",108% (inactive)
same,viability,"[7]; at 0.000305 µM, OCI-P5x cells, without rucaparib",113% (inactive)
same,viability,"[7]; at 0.00122 µM, OCI-C5x cells, with rucaparib 10 µM, 100% = cells with rucaparib alone",117% (inactive)
same,viability,"[7]; at 0.00122 µM, OCI-C5x cells, without rucaparib",135% (inactive)
same,viability,"[7]; at 0.00122 µM, OCI-P5x cells, with rucaparib 20 µM, 100% = cells with rucaparib alone",101% (inactive)
same,viability,"[7]; at 0.00122 µM, OCI-P5x cells, without rucaparib",112% (inactive)
same,viability,"[7]; at 0.00488 µM, OCI-C5x cells, with rucaparib 10 µM, 100% = cells with rucaparib alone",134% (inactive)
same,viability,"[7]; at 0.00488 µM, OCI-C5x cells, without rucaparib",141% (inactive)
same,viability,"[7]; at 0.00488 µM, OCI-P5x cells, with rucaparib 20 µM, 100% = cells with rucaparib alone",53.5% (active)
same,viability,"[7]; at 0.00488 µM, OCI-P5x cells, without rucaparib",34.2% (active)
same,viability,"[7]; at 0.0195 µM, OCI-C5x cells, with rucaparib 10 µM, 100% = cells with rucaparib alone",93.9% (active)
same,viability,"[7]; at 0.0195 µM, OCI-C5x cells, without rucaparib",41.2% (active)
same,viability,"[7]; at 0.0195 µM, OCI-P5x cells, with rucaparib 20 µM, 100% = cells with rucaparib alone",16.9% (active)
same,viability,"[7]; at 0.0195 µM, OCI-P5x cells, without rucaparib",8.17% (active)
same,viability,"[7]; at 0.0781 µM, OCI-C5x cells, with rucaparib 10 µM, 100% = cells with rucaparib alone",23.6% (active)
same,viability,"[7]; at 0.0781 µM, OCI-C5x cells, without rucaparib",13.1% (active)
same,viability,"[7]; at 0.0781 µM, OCI-P5x cells, with rucaparib 20 µM, 100% = cells with rucaparib alone",10.3% (active)
same,viability,"[7]; at 0.0781 µM, OCI-P5x cells, without rucaparib",7.46% (active)
same,viability,"[7]; at 0.313 µM, OCI-C5x cells, with rucaparib 10 µM, 100% = cells with rucaparib alone",11.3% (active)
same,viability,"[7]; at 0.313 µM, OCI-C5x cells, without rucaparib",8.63% (active)
same,viability,"[7]; at 0.313 µM, OCI-P5x cells, with rucaparib 20 µM, 100% = cells with rucaparib alone",6.73% (active)
same,viability,"[7]; at 0.313 µM, OCI-P5x cells, without rucaparib",5.16% (active)
same,viability,"[7]; at 1.25 µM, OCI-C5x cells, with rucaparib 10 µM, 100% = cells with rucaparib alone",10.2% (active)
same,viability,"[7]; at 1.25 µM, OCI-C5x cells, without rucaparib",7.01% (active)
same,viability,"[7]; at 1.25 µM, OCI-P5x cells, with rucaparib 20 µM, 100% = cells with rucaparib alone",5.14% (active)
same,viability,"[7]; at 1.25 µM, OCI-P5x cells, without rucaparib",4.54% (active)
same,viability,"[7]; at 5 µM, OCI-C5x cells, with rucaparib 10 µM, 100% = cells with rucaparib alone",9.37% (active)
same,viability,"[7]; at 5 µM, OCI-C5x cells, without rucaparib",7.01% (active)
